# Where a name gives a salt, the structure may show the parent alone.
# Tested on: Staphylococcus aureus MW2 delta-mecA (mecA-)
# Test: normalized GFP fluorescence (growth of mecA- strain) (fraction of control range); higher = more growth of mecA- strain
# Conditions: compound concentration: 150 uM; cefoxitin: subinhibitory; fluorescent label: GFP
# In short: (§1)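 Two pre-induced S. aureus MW2 strains, one with the gene labeled by DsRed and one lacking it labeled by GFP, were mixed 1:1 in LB with a subinhibitory antibiotic dose set daily. The mix went at 5 µL/well onto 150 μM compound (1.5% DMSO) in 1536-well plates, single replicate, and grew unshaken 20 h at 37 °C, 90% humidity. DsRed (540/590) and GFP (485/520) values were scaled per plate between single-strain control medians, and plates with high untreated ratios or rows with DsRed/GFP >10 were left out.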
row,SMILES,normalized GFP fluorescence
1,CC(CN1c2ccccc2Sc2ccccc21)N(C)C (stereo unspecified),-0.00976
2,O=C(O)C1(C(=O)O)CCC1.[NH2-].[NH2-].[Pt+2],0.26
3,O=C(c1ccc(OCCN2CCCCC2)cc1)c1c(-c2ccc(O)cc2)sc2cc(O)ccc12,-0.00866
4,Cc1cnc(C(=O)NCCc2ccc(S(=O)(=O)NC(=O)NC3CCCCC3)cc2)cn1,0.553
5,Cc1[nH+]cc(COP(=O)([O-])[O-])c(CN(CCN(CC(=O)[O-])Cc2c(COP(=O)([O-])O)c[nH+]c(C)c2O)CC(=O)[O-])c1O.[Mn].[Na+].[Na+].[Na+],0.415
6,CCC1NC(=O)c2cc(S(N)(=O)=O)c(Cl)cc2N1 (stereo unspecified),0.601
7,COc1ccc(O)cc1,0.353
8,OCCN(CCO)c1nc(N2CCCCC2)c2nc(N(CCO)CCO)nc(N3CCCCC3)c2n1,0.523
9,CCOC(=O)[C@H](CCc1ccccc1)N[C@H]1CS[C@H](c2cccs2)CN(CC(=O)O)C1=O [Temocapril HCl],0.372
10,CN[C@@H]1[C@H](O[C@H]2[C@H](O[C@H]3[C@H](O)[C@@H](O)[C@H](N=C(N)N)[C@@H](O)[C@@H]3N=C(N)N)O[C@@H](C)[C@]2(O)C=O)O[C@@H](CO)[C@H](O)[C@H]1O,0.752
11,CN(C)CCCN1c2ccccc2CCc2ccccc21,0.0133
12,Cn1c(=O)c2c(ncn2C)n(C)c1=O,0.319
13,CC(=O)O[C@]1(C(C)=O)CC[C@H]2[C@@H]3C=C(Cl)C4=CC(=O)CC[C@]4(C)[C@H]3CC[C@@]21C,0.23
14,O=C1c2c(O)ccc(O)c2C(=O)c2c(NCCNCCO)ccc(NCCNCCO)c21,0.184
15,C[N+](C)(C)CCOP(=O)(O)OP(=O)([O-])OC[C@H]1O[C@@H](n2ccc(N)nc2=O)[C@H](O)[C@@H]1O,0.342
16,OC[C@H]1O[C@@H](O[C@@H]2[C@@H](CO)O[C@](O)(CO)[C@H]2O)[C@H](O)[C@@H](O)[C@H]1O,0.29
17,Cc1ccccc1OCC(O)CO (stereo unspecified),0.392
18,Cc1c(C(=O)NN2CCCCC2)nn(-c2ccc(Cl)cc2Cl)c1-c1ccc(Cl)cc1,0.177
19,CN1CC2c3ccccc3Oc3ccc(Cl)cc3C2C1 (stereo unspecified) [Asenapine],0.129
20,O=C1CC2(CCCC2)CC(=O)N1CCCCN1CCN(c2ncccn2)CC1,0.698
21,COc1ccc(CN(CCN(C)C)c2ncccn2)cc1,0.471
22,O=c1[nH]c(=O)n([C@H]2C[C@H](O)[C@@H](CO)O2)cc1I,0.363
23,Oc1cccc(O)c1,0.565
24,CC(C)(O/N=C(\C(=O)N[C@@H]1C(=O)N2C(C(=O)[O-])=C(C[n+]3ccccc3)CS[C@H]12)c1csc(N)n1)C(=O)O,0.00772
25,CCN(CC)CCNC(=O)c1c(C)[nH]c(/C=C2\C(=O)Nc3ccc(F)cc32)c1C [Sunitinib Malate (Sutent)],0.0077
26,COc1ccc([C@@H]2Sc3ccccc3N(CCN(C)C)C(=O)[C@@H]2OC(C)=O)cc1,0.124
27,CC1(C)NC(=O)N(c2ccc([N+](=O)[O-])c(C(F)(F)F)c2)C1=O,0.333

# Tested on: Staphylococcus aureus MW2 (mecA+)
# Test: normalized DsRed fluorescence (growth of mecA+ strain) (fraction of control range); higher = more growth of mecA+ strain
# Conditions: compound concentration: 150 uM; cefoxitin: subinhibitory; fluorescent label: DsRed
# In short: as §1
row,SMILES,normalized DsRed fluorescence
1,CC[C@@]1(O)C(=O)OCc2c1cc1n(c2=O)Cc2cc3c(CN(C)C)c(O)ccc3nc2-1,0.763
2,CC(C)CN(C[C@@H](O)[C@H](Cc1ccccc1)NC(=O)O[C@H]1CCOC1)S(=O)(=O)c1ccc(N)cc1 [Amprenavir (Agenerase)],0.506
3,CC(=O)OCC(=O)[C@@]1(O)CC[C@H]2[C@@H]3CCC4=CC(=O)CC[C@]4(C)[C@H]3[C@@H](O)C[C@@]21C,0.595
4,COc1cc2nccc(Oc3ccc(NC(=O)NC4CC4)c(Cl)c3)c2cc1C(N)=O [E7080 (Lenvatinib)],0.638
5,COCCCN1CCC(NC(=O)c2cc(Cl)c(N)c3c2OCC3)CC1 [Prucalopride],0.927
6,NNC(=O)c1ccncc1,1.03
7,COC(=O)[C@@H]1[C@H]2C[C@H]3c4[nH]c5ccccc5c4CCN3C[C@@H]2CC[C@@H]1O,0.809
8,Cc1ccc(N(CC2=NCCN2)c2cccc(O)c2)cc1,0.634
9,C=CC[C@@H]1/C=C(\C)C[C@H](C)C[C@H](OC)[C@H]2O[C@@](O)(C(=O)C(=O)N3CCCC[C@H]3C(=O)O[C@H](/C(C)=C/[C@@H]3CC[C@@H](O)[C@H](OC)C3)[C@H](C)[C@@H](O)CC1=O)[C@H](C)C[C@@H]2OC,1.59
10,CN[C@@H]1[C@@H](O)[C@@H](O[C@@H]2[C@@H](O)[C@H](O[C@H]3OC(CN)=CC[C@H]3N)[C@@H](N)C[C@H]2N)OC[C@]1(C)O,0.916
11,O=P(O)(O)C(O)(Cc1cccnc1)P(=O)(O)O [Risedronic acid (Actonel)],0.671
12,Cc1ccccc1N1C(=O)c2cc(S(N)(=O)=O)c(Cl)cc2NC1C (stereo unspecified),1.33
13,CC(CN1c2ccccc2Sc2ccccc21)N(C)C (stereo unspecified),0.917
14,O=C(O)C1(C(=O)O)CCC1.[NH2-].[NH2-].[Pt+2],0.886
15,O=C(c1ccc(OCCN2CCCCC2)cc1)c1c(-c2ccc(O)cc2)sc2cc(O)ccc12,0.747
16,Cc1cnc(C(=O)NCCc2ccc(S(=O)(=O)NC(=O)NC3CCCCC3)cc2)cn1,0.734
17,Cc1[nH+]cc(COP(=O)([O-])[O-])c(CN(CCN(CC(=O)[O-])Cc2c(COP(=O)([O-])O)c[nH+]c(C)c2O)CC(=O)[O-])c1O.[Mn].[Na+].[Na+].[Na+],0.481
18,CCC1NC(=O)c2cc(S(N)(=O)=O)c(Cl)cc2N1 (stereo unspecified),0.513
19,COc1ccc(O)cc1,0.504
20,OCCN(CCO)c1nc(N2CCCCC2)c2nc(N(CCO)CCO)nc(N3CCCCC3)c2n1,0.744

row,SMILES,normalized DsRed fluorescence
1,CCOC(=O)[C@H](CCc1ccccc1)N[C@H]1CS[C@H](c2cccs2)CN(CC(=O)O)C1=O [Temocapril HCl],0.936
2,CN[C@@H]1[C@H](O[C@H]2[C@H](O[C@H]3[C@H](O)[C@@H](O)[C@H](N=C(N)N)[C@@H](O)[C@@H]3N=C(N)N)O[C@@H](C)[C@]2(O)C=O)O[C@@H](CO)[C@H](O)[C@H]1O,0.69
3,CN(C)CCCN1c2ccccc2CCc2ccccc21,1.83
4,Cn1c(=O)c2c(ncn2C)n(C)c1=O,0.708
5,CC(=O)O[C@]1(C(C)=O)CC[C@H]2[C@@H]3C=C(Cl)C4=CC(=O)CC[C@]4(C)[C@H]3CC[C@@]21C,0.594
6,O=C1c2c(O)ccc(O)c2C(=O)c2c(NCCNCCO)ccc(NCCNCCO)c21,1.12
7,C[N+](C)(C)CCOP(=O)(O)OP(=O)([O-])OC[C@H]1O[C@@H](n2ccc(N)nc2=O)[C@H](O)[C@@H]1O,0.78
8,OC[C@H]1O[C@@H](O[C@@H]2[C@@H](CO)O[C@](O)(CO)[C@H]2O)[C@H](O)[C@@H](O)[C@H]1O,0.712
9,Cc1ccccc1OCC(O)CO (stereo unspecified),0.853
10,Cc1c(C(=O)NN2CCCCC2)nn(-c2ccc(Cl)cc2Cl)c1-c1ccc(Cl)cc1,0.769
11,CN1CC2c3ccccc3Oc3ccc(Cl)cc3C2C1 (stereo unspecified) [Asenapine],1.64
12,O=C1CC2(CCCC2)CC(=O)N1CCCCN1CCN(c2ncccn2)CC1,0.71
13,COc1ccc(CN(CCN(C)C)c2ncccn2)cc1,0.813
14,O=c1[nH]c(=O)n([C@H]2C[C@H](O)[C@@H](CO)O2)cc1I,0.546
15,Oc1cccc(O)c1,0.516
16,CC(C)(O/N=C(\C(=O)N[C@@H]1C(=O)N2C(C(=O)[O-])=C(C[n+]3ccccc3)CS[C@H]12)c1csc(N)n1)C(=O)O,1.28
17,CCN(CC)CCNC(=O)c1c(C)[nH]c(/C=C2\C(=O)Nc3ccc(F)cc32)c1C [Sunitinib Malate (Sutent)],1.42
18,COc1ccc([C@@H]2Sc3ccccc3N(CCN(C)C)C(=O)[C@@H]2OC(C)=O)cc1,0.612
19,CC1(C)NC(=O)N(c2ccc([N+](=O)[O-])c(C(F)(F)F)c2)C1=O,0.86

# Source: the supplement of paper PMC7695840
